HEK cytotox – HEK 293 cell cytotoxicity | HEK 293 viability, ATP luminescence (CellTiter-Glo), 48-72 h | Potency, µM (titrated, usually from 115 µM), usual class: inhibitors | actives 6.6% (n = 94,000); note: nearly all actives have a fitted effect of over 60% in size
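HEK 293 cells seeded at 250 cells/well were exposed to compound for 48 or 72 hr at 37 degree Celsius. Viability taken as ATP content by CellTiter-Glo luminescence.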
3T3 cytotox – NIH 3T3 cell cytotoxicity; NIH 3T3 viability, CellTiter-Glo ATP luminescence, 48-72 h; Potency, µM (titrated, usually from 96.7 µM), most hits filed as inhibitors; actives 4.3% (n = 94,000); AID 1345082; note: nearly all actives have a fitted effect of over 55% in size
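NIH 3T3 cells at 400 cells/well received 23 nL of compound by pintool and were incubated 48 or 72 h at 37 °C. Viability was read as ATP-coupled CellTiter-Glo luminescence.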
NPR1 antag – blocks ANP-stimulated signaling of human Npr1 receptor. HEK293 hNpr1 GloSensor cGMP, ANP-stimulated luminescence. Potency, µM (highest dose often 46.3 µM), actives largely listed as inhibitors. actives 1.6% (n = 76,000); calls by dose curve; note: nearly all actives have a fitted effect of over 60% in size
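HEK293 cells stably expressing human Npr1 and cGMP GloSensor pGS-40F, loaded 2 h with 2% GloSensor reagent, given compound 30 min at room temperature. Luminescence read before and 20 min after 0.1 nM hNppA.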
GPT2 inhibitor – GPT2 alanine aminotransferase inhibition. Recombinant GPT2, coupled pyruvate oxidase/HRP Amplex Red fluorescence. Potency, µM (top dose mostly 57.7 µM), usual class: inhibitors. actives 0.25% (n = 100,000). AID 1671188; note: nearly all actives have a fitted effect of over 60% in size
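Inhibition is scored from Amplex Red fluorescence generated when pyruvate oxidase and HRP act on pyruvate released by GPT2. Reactions contain 10ng/uL enzyme, 250uM a-KG and 2mM L-alanine and run 30 min at room temperature.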
Luciferase inh – inhibitors of firefly (Photinus pyralis) luciferase; P08659; purified P. pyralis luciferase, luminescence, biochemical; Potency, µM (highest dose often 115 µM), actives largely listed as inhibitors; AID 1347043; actives 2.5% (n = 76,000); note: nearly all actives have a fitted effect of over 65% in size
Target sequence (P08659 whole entry, looked up): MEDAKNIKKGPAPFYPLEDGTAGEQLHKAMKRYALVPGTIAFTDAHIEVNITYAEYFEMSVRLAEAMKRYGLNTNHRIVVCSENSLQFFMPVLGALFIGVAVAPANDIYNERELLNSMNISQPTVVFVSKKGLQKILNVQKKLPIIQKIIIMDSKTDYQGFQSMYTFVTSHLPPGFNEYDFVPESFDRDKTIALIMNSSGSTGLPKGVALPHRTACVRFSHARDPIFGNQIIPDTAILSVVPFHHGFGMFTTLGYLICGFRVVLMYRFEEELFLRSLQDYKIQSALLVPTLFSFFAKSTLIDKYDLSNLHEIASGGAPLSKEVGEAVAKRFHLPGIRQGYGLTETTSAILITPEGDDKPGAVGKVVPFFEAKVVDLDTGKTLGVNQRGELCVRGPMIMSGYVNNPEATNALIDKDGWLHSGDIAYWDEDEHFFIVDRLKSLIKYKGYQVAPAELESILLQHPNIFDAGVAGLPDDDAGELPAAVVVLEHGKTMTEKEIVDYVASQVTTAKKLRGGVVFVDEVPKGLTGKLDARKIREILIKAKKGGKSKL
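Biochemical qHTS: compound (6-point titration) added to 10uM D-luciferin plus 10uM ATP in Tris acetate pH 7.5 buffer with Mg, Tween-20 and BSA, then purified enzyme at 10nM; light output imaged.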
Large screens that a line does not name were inactive. Compounds with a hit are over-represented: about 10% of the library has one in this group of screens. Unless noted, calls come from the whole dose curve; as a rule, active = well fitted curve in the direction sought with a large enough effect; inconclusive = small, poorly fitted or top-dose-only effect, or another doubt; inactive = no such curve, though single readings can be large; an effect the other way counts as inactive or inconclusive.

COc1ccc(CN2Cc3cc(NC(=O)c4ccc(F)cc4F)ccc3OC(C)C2=O)c(OC)c1 (centres undefined)	HEK cytotox 45µM, 3T3 cytotox inconclusive, GPT2 inhibitor inconclusive
CSc1ccc(-c2cccc(C(=O)NCC(=O)N3CCN(c4ncccn4)CC3)c2)cc1	HEK cytotox 22µM, 3T3 cytotox inconclusive (no result: NPR1 antag, Luciferase inh)
COc1cccc(NC(=O)[C@@H]2C[C@@H](c3ccc(F)cc3)N(CCOc3ccccc3)C2)c1	HEK cytotox 39.8µM, 3T3 cytotox inconclusive, NPR1 antag inconclusive
O=C(c1ccc(C(F)(F)F)cc1)N1CCCC1C(=O)N1CCCC1c1nc2ccncc2[nH]1 (centres undefined)	none (no result: NPR1 antag, Luciferase inh)
COCCOc1ncccc1-c1noc([C@@H]2CCCN2Cc2ccc(OC)cc2)n1	HEK cytotox 100µM
Cc1nn(-c2ccc(C(F)(F)F)cc2)c(C)c1[C@@H]1C=C[C@@H](NS(=O)(=O)c2ccccc2)C1	HEK cytotox 45µM, 3T3 cytotox 40µM
O=C(Cc1c[nH]c2ncc(-c3cccc(CO)c3)cc12)N1CCOCC1	HEK cytotox inconclusive, 3T3 cytotox inconclusive
NC(=O)Cc1c[nH]c2ncc(-c3cccc(N4CCOCC4)c3)cc12	3T3 cytotox 100µM, GPT2 inhibitor inconclusive
O=C(NCc1ccccc1Cl)C1CCN(c2nccc(Nc3ccccc3F)n2)CC1	HEK cytotox inconclusive, 3T3 cytotox 40µM (no result: NPR1 antag, Luciferase inh)
COCCNC(=O)c1cccc2c1CCN2C(=O)C1CC1	none
CC(C)c1ccccc1OCC(=O)c1ccc2c(c1)N(CC(=O)N1CCCC1)C(=O)CO2	HEK cytotox 40µM
CCC1Oc2ccc(NC(=O)c3ccc([N+](=O)[O-])cc3)cc2CN(C(C)CC)C1=O (centres undefined)	HEK cytotox 22µM, 3T3 cytotox inconclusive
O=C(NC1CCCC1)c1nc2cccnc2n(C2CC2)c1=O	none (no result: NPR1 antag, Luciferase inh)
CN(C)S(=O)(=O)N1CCCC1Cc1noc(-c2ccccc2)n1 (centres undefined)	HEK cytotox inconclusive, 3T3 cytotox inconclusive (no result: NPR1 antag, Luciferase inh)
Cc1cc(-c2cc3c(nc2-c2ccccc2)nc(C(=O)NC2CCN(C)CC2)n3C)ccn1	HEK cytotox inconclusive, 3T3 cytotox 25µM
O=C(NCC1CC1)C1CCc2nnc(-c3ccccn3)n21 (centres undefined)	none (no result: NPR1 antag, Luciferase inh)
CCc1cc(CN(C)C(=O)c2oc3cc(OC)ccc3c2C)on1	HEK cytotox inconclusive, 3T3 cytotox inconclusive
Cc1ccc(NC(=O)N2C[C@@H](F)C[C@H]2C(=O)N2CCc3ccccc3C2)cc1F	HEK cytotox 39.8µM, 3T3 cytotox 35.5µM
O=C(c1ccccc1)N1CCCN(c2cc(-c3ccc(Cl)cc3)[nH]n2)CC1	HEK cytotox inconclusive, 3T3 cytotox inconclusive
O=C(NCc1cccc(F)c1)C1CCCN(c2nccc(Nc3ccccc3F)n2)C1 (centres undefined)	HEK cytotox inconclusive, 3T3 cytotox 28µM (no result: NPR1 antag, Luciferase inh)
COc1ccc(CN2C(=O)CO[C@H]3CN(C4CCOCC4)C[C@H]32)cc1	3T3 cytotox inconclusive
O=C(NC1CCC1)c1ccc2c(c1)C1(CCN(CC3CC3)C1)CN2Cc1ccccc1 (centres undefined)	HEK cytotox 56µM, 3T3 cytotox inconclusive
Cc1cc(F)ccc1OC1CNC1	none (no result: NPR1 antag, Luciferase inh)
CCOC(=O)C1CCN(C(=O)c2nc3sccn3c2-c2ccc(C(F)(F)F)cc2)CC1	3T3 cytotox inconclusive (no result: NPR1 antag, Luciferase inh)
COCCNc1ncccc1-c1noc([C@@H]2CCCN2Cc2ccccn2)n1	HEK cytotox 22µM, 3T3 cytotox inconclusive
O=C(NCc1cccc(Cl)c1)C1CN(c2ccc(F)cc2)C(=O)N1 (centres undefined)	none
Cc1ccc(C2NC(=O)N(CC(=O)Nc3ccc(F)c(F)c3)C3=C2C(=O)OC3)cc1 (centres undefined)	HEK cytotox 20µM, 3T3 cytotox inconclusive
Cc1ccccc1C(=O)N1CCC2(CC1)CC(c1cccc(C(F)(F)F)c1)=NO2	HEK cytotox 32µM, 3T3 cytotox inconclusive (no result: NPR1 antag, GPT2 inhibitor, Luciferase inh)
CC(=O)Nc1ccc(NC(=O)c2c(C)oc3ccn(Cc4ccc(F)cc4)c(=O)c23)cc1	HEK cytotox inconclusive
O=C1NCc2ccccc2CC12CCN(Cc1ccccc1F)C2 (centres undefined)	HEK cytotox inconclusive (no result: NPR1 antag, Luciferase inh)
Cc1noc2c(NCCN(C)C)cc(-c3ccccn3)nc12	HEK cytotox 79µM, 3T3 cytotox inconclusive
Cc1ccc(CN2CC3(COCC2=O)CN(c2cnccn2)C3)cc1C	HEK cytotox inconclusive
Cn1cc(CN2CCNc3cc(Nc4ccccc4)ncc3C2)cn1	3T3 cytotox inconclusive, Luciferase inh 28µM
CC(=O)NC1(C)CCCN(Cc2cccc(-c3ccc4c(ccn4C)c3)c2)C1 (centres undefined)	HEK cytotox 56µM, 3T3 cytotox 79µM, NPR1 antag inconclusive, Luciferase inh inconclusive
O=C(N[C@H]1CCN2C(=O)c3cc(-c4ccc(Cl)cc4)ccc3NC(=O)[C@H]12)c1cccs1	HEK cytotox inconclusive, 3T3 cytotox inconclusive, Luciferase inh 11µM
CCOc1cccc(-c2noc(-c3ncn4c3COC(c3ccc(OC)cc3)C4)n2)c1 (centres undefined)	HEK cytotox 22.4µM, 3T3 cytotox 22.4µM
O=C(c1nnc(COc2ccc(OC(F)(F)F)cc2)n1-c1ccccc1)N1CCC[C@@H]1C(c1ccccc1)c1ccccc1	HEK cytotox inconclusive, 3T3 cytotox 4.5µM
CNC(=O)c1cccc(-c2cnc(Nc3ccncc3)c3c2CCO3)c1	HEK cytotox inconclusive, 3T3 cytotox inconclusive
O=C(NCC1CC1)c1ccc2c(c1)C1(CCN(CC3CC3)C1)CN2Cc1ccccc1 (centres undefined)	HEK cytotox inconclusive, 3T3 cytotox 79µM
N#Cc1cccc(CN2C[C@@H](CO)[C@H](NC(=O)c3ccccc3)C2)c1	HEK cytotox inconclusive, 3T3 cytotox 5µM
COc1ccc(-c2nc(C3CC3)nc3c2CCN([S+](=O)([O-])c2cccc(C(F)(F)F)c2)CC3)cc1	HEK cytotox inconclusive, 3T3 cytotox inconclusive (no result: NPR1 antag, Luciferase inh)
COc1ccccc1CCNC(=O)C1CC(c2ccc(F)c(C)c2)CN(C(=O)C2CC2)C1 (centres undefined)	HEK cytotox 35µM, 3T3 cytotox 40µM
COc1cccc(-c2ccc3onc(C)c3n2)c1	HEK cytotox inconclusive, 3T3 cytotox inconclusive, Luciferase inh inconclusive
O=C(C1CCCN1C(=O)Nc1ccccc1)N1CCC(c2ccccc2)CC1 (centres undefined)	none (no result: NPR1 antag, Luciferase inh)
COc1ccc(CNC(=O)C2CCCN(c3nccc(Nc4ccc(C)cc4)n3)C2)cc1 (centres undefined)	HEK cytotox 10µM, 3T3 cytotox inconclusive (no result: NPR1 antag, Luciferase inh)
CCc1cccc(OCC(=O)c2ccc3c(c2)N(CC(=O)N(C)Cc2ccccc2)C(=O)CO3)c1	HEK cytotox inconclusive, 3T3 cytotox inconclusive, NPR1 antag 13µM
Cc1ccc(-c2cc(N3CCCN(C(=O)c4ccsc4)CC3)n[nH]2)cc1C	HEK cytotox inconclusive, 3T3 cytotox inconclusive
